PubChem BioAssay (NCI)
This is part of a sample that, as a whole, favours compounds with a hit. Of some 83,000 tested, about 20% had one in any assay.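 Method: cells in 96-well plates; compound added at one concentration; 48 h incubation; percent growth measured; values under 10 scored active.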 Unmarked numbers belong to inactive results. Active and inactive are the calls of the source.

Legend:
Assay in all cases: NCI-60 one-dose screen, 48 h (100 = growth as untreated, 0 = no growth, -100 = all killed)
Conditions in all cases: 10 µM unless noted
[1] = tested on: DU-145 prostate
[2] = tested on: K-562 leukemia
[3] = tested on: MALME-3M melanoma
[4] = tested on: MDA-MB-231 breast
[5] = tested on: RXF 393 renal
[6] = tested on: SF-268 CNS
[7] = tested on: SF-295 CNS
[8] = tested on: SF-539 CNS
[9] = tested on: UACC-257 melanoma
[10] = tested on: M14 melanoma

Row | Structure (SMILES) | growth [1] | growth [2] | growth [3] | growth [4] | growth [5] | growth [6] | growth [7] | growth [8] | growth [9] | growth [10]
1 | CCCCCCNC(=O)Oc1ccc(/C(=C(/C)c2ccc(Cl)cc2)c2ccc(OCCN3CCCCCC3)cc2)cc1 | 86.3% | 8.93% (active) | 75.4% | 76.1% | 44.1% | 77.2% | 70% | 67% | 75.1% | 30.9%
2 | Cc1ccc(Nc2nc(SC(C)C)nc(-c3ccccc3)c2C#N)cc1 | 104% | 103% | 75.3% | 82.1% | 84.1% | 82% | 93.9% | 84.3% | 113% | 116%
3 | COc1ccc(C(C)=C(c2ccc(OCCN3CCCCCC3)cc2)c2ccc(OCCN3CCCCCC3)cc2)cc1 | 6.1% (active) | -32.5% (active) | -86.9% (active) | -60.5% (active) | -82.4% (active) | 4.71% (active) | -86% (active) | -88.4% (active) | -65.5% (active) | -89.5% (active)
4 | CN1CCN(Cc2ccc(NC(=O)c3cncc(C#Cc4cnc5ccc(OCC(F)F)nn45)c3)cc2C(F)(F)F)CC1 | -85.8% (active) | 0.0269% (active) | -86.2% (active) | -66.7% (active) | -81% (active) | -56.6% (active) | -76.6% (active) | -90.6% (active) | -33.7% (active) | -89% (active)
5 | COc1ccc(C2CC(c3cccc(OCCCCOc4cccc(C5=NN(C(C)=O)C(c6ccc(OC)cc6)C5)c4)c3)=NN2C(C)=O)cc1 (stereo not given) | 81.6% | 37% | 105% | 77.3% | 95.2% | 74.8% | 44.3% | 81.5% | 46.8% | 85.3%
6 | CC[C@]12C=CCN3CC[C@]4(C(=C(C(=O)OC)C1)Nc1cc5c(cc14)[C@@H]1[C@H](O5)[C@@H](O)[C@@]4(CC)CC(C(=O)OC)=C5Nc6cc(O)ccc6[C@@]56CCN1C46)C32 (stereo not given in full) | 22% | 3.36% (active) | 19.3% | 21% | -40.2% (active) | 6.98% (active) | 8.14% (active) | 4.2% (active) | 21.8% | 15.7%
7 | COC(=O)c1ccc(NC2=C(Cl)C(=O)c3nc(C)ccc3C2=O)cc1 | 68.5% | 7.53% (active) | 74.7% | 91.9% | 89.7% | 72.9% | 61.3% | 72.6% | 78.1% | 59.9%
8 | CCOC(=O)c1cccnc1Nc1ccc(NC(=O)Nc2ccc(Cl)c(C(F)(F)F)c2)cc1 | 32.6% | 13.4% | 51.4% | 95.8% | 93.7% | 73.5% | 9.85% (active) | 75.6% | 58% | 42.7%
